Results published in PubChem BioAssay (Tox21).
Records with an inconclusive call do not appear. Calls of active or inactive are those of the source. Unless noted, calls follow the shape of the dose curve; as a rule, active = well fitted curve in the direction sought with a large enough effect in the repeat runs; inconclusive = weak or mixed curves; inactive = no such curve, though single readings can be large; an effect the other way counts as inactive or inconclusive.

Tests used:
[1] = Human pregnane X receptor (PXR) small molecule agonists, qHTS cell viability counter screen (AID 1346977); also: nearly all actives have a fitted effect of over 50% in size
How it was run: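 Same-well viability read: CellTiter-Fluor added after 23 hr compound exposure, fluorescence measured 1 hr later. Cells were PXR-Luc HepG2 seeded at 2,000/well in 5% charcoal-stripped FBS medium, rested 5 hr before dosing at 37 C.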

[2] = Caspase-3/7 induction in HepG2 cells by small molecules, qHTS assay (AID 1346978); also: nearly all actives have a fitted effect of over 15% in size
How it was run: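 Wild-type HepG2 cells, 2,000/well, settled 5 hr at 37 C and 5% CO2, then compound-treated for 17 hr; caspase-3/7 activity read by luminescent Caspase-Glo 3/7 after 30 min at room temperature.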

[3] = Caspase-3/7 induction in CHO-K1 cells by small molecules, qHTS assay (AID 1346980); also: nearly all actives have a fitted effect of over 15% in size
How it was run: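 Wild-type CHO-K1 cells exposed to compounds for 17hr at 37 C, 5% CO2. Caspase-3/7 activity then measured by Caspase-Glo 3/7 luminescence after 30min at room temperature.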

[4] = Caspase-3/7 induction in HepG2 cells by small molecules, qHTS cell viability counter screen (AID 1346981); also: series mostly up to about 92 µM; nearly all actives have a fitted effect of over 30% in size
How it was run: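 Viability determined by CellTiter-Fluor fluorescence in HepG2 wells also used for the luminescent Caspase-Glo 3/7 read. Compounds were present for 16 hr at 37 C, 5% CO2 before reagent addition.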

[5] = target: Nuclear receptor subfamily 1 group I member 2 (Homo sapiens) (UniProt O75469); assay: Human pregnane X receptor (PXR) small molecule agonists, qHTS assay (AID 1346982); also: nearly all actives have a fitted effect of over 35% in size; also: potency is read from the fitted curve at half-maximal effect
Nuclear receptor subfamily 1 group I member 2 (Homo sapiens), sequence (O75469 whole entry, looked up): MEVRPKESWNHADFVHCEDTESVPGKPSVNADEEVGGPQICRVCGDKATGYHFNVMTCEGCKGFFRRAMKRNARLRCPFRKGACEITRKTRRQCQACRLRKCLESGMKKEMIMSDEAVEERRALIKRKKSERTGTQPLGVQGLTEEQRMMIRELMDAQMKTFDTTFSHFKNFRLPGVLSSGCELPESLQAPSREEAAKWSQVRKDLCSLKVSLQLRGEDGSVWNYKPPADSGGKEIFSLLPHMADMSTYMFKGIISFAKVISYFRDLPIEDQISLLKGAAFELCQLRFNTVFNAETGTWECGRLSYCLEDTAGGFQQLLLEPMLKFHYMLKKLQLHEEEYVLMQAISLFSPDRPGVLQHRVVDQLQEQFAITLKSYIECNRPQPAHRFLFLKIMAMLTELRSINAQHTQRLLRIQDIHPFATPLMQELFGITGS
How it was run: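 Compound-induced hPXR transactivation of a CYP3A4 luciferase reporter was scored in HepG2 PXR-Luc cells over 24 hr at 37 C, 5% CO2, by luminescence.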

[6] = target: Acetylcholinesterase (Homo sapiens) (UniProt P22303); assay: Acetylcholinesterase (AChE) small molecule antagonists: colormetric cell-based qHTS assay (AID 1347395; calls by dose curve; also: nearly all actives have a fitted effect of over 30% in size; also: potency is read from the fitted curve at half-maximal effect)
Acetylcholinesterase (Homo sapiens), sequence (P22303 whole entry, looked up): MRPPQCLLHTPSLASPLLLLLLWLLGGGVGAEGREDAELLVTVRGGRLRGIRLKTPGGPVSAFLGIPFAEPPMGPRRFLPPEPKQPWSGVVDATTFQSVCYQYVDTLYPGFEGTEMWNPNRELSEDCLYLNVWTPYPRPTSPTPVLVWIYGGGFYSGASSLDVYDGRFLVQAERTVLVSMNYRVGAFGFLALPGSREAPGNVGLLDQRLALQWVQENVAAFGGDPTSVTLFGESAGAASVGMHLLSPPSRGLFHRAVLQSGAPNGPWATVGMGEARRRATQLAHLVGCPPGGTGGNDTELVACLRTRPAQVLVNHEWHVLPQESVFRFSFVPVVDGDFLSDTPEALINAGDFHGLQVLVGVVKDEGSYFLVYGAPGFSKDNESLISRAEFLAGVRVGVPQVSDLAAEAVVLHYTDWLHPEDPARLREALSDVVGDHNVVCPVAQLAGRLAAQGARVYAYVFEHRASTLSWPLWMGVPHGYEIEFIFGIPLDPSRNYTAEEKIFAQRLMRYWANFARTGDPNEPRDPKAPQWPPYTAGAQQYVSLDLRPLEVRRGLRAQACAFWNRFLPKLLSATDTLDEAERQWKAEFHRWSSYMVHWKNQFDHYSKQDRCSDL
How it was run: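 Colorimetric readout: DTNB quantifies thiocholine from acetylthiocholine hydrolysed by endogenous AChE of SH-SY5Y cells (2,000/well, plated overnight). Compound pretreatment 30 min, substrate incubation 90 min, both 37 C.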

[7] = target: Acetylcholinesterase (Homo sapiens) (UniProt P22303); assay: Acetylcholinesterase (AChE) small molecule antagonists: enzyme-based qHTS assay (AID 1347397; calls by dose curve; also: nearly all actives have a fitted effect of over 55% in size; also: potency is read from the fitted curve at half-maximal effect); settings: Potency: AChE enzyme activity inhibition
How it was run: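 Enzyme inhibition was scored from DTNB-detected thiocholine formed by recombinant human AChE acting on acetylthiocholine. The 30 min compound preincubation and 10 min substrate reaction were both run at room temperature, with DMSO as vehicle control.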

[8] = target: Acetylcholinesterase (Homo sapiens) (UniProt P22303); assay: Acetylcholinesterase (AChE) small molecule antagonists: enzyme-based qHTS assay with human liver microsomes (AID 1347399; calls by dose curve; also: nearly all actives have a fitted effect of over 60% in size; also: potency is read from the fitted curve at half-maximal effect); settings: Potency: qHTS inhibition
How it was run: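 Recombinant human AChE (50 mU/mL in the enzyme mix) and human liver microsomes (0.25 mg/mL final) were preincubated with compound and NADPH (0.25 mg/mL final) for 30 min at 37 C. Acetylthiocholine/DTNB was then added; thiocholine was read colorimetrically after 10 min at room temperature.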

[9] = target: Cytochrome P450 2D6 (Homo sapiens) (UniProt P10635); assay: Cytochrome P450 Family 2 Subfamily D Member 6 (CYP2D6) small molecule antagonists: luciferase reporter qHTS assay (AID 1671196); also: nearly all actives have a fitted effect of over 50% in size; also: potency is read from the fitted curve at half-maximal effect
Cytochrome P450 2D6 (Homo sapiens), sequence (P10635 whole entry, looked up): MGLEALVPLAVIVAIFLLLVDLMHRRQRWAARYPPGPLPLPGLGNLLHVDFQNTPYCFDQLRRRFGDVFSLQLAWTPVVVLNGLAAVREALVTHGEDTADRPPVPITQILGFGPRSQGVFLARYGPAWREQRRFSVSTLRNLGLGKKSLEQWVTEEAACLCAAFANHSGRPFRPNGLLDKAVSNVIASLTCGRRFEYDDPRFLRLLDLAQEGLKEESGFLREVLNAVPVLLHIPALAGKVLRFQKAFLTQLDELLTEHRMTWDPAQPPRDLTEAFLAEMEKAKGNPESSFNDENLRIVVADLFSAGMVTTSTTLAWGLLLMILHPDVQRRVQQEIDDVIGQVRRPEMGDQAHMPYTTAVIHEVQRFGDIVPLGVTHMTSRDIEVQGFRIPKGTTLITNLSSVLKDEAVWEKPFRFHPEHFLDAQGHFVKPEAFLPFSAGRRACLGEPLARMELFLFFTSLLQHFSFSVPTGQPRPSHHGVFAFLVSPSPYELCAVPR
How it was run: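 Each well received CYP2D6 with its proluciferin substrate and chemical, sat 10 min, then got NADPH regeneration solution for 1 h at room temperature. Luminescence in RLU served as the activity measure.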

[10] = target: Cytochrome P450 2C19 (Homo sapiens) (UniProt P33261); assay: Cytochrome P450 Family 2 Subfamily C Member 19 (CYP2C19) small molecule antagonists: luciferase reporter qHTS assay (AID 1671197); also: nearly all actives have a fitted effect of over 65% in size; also: potency is read from the fitted curve at half-maximal effect
Cytochrome P450 2C19 (Homo sapiens), sequence (P33261 whole entry, looked up): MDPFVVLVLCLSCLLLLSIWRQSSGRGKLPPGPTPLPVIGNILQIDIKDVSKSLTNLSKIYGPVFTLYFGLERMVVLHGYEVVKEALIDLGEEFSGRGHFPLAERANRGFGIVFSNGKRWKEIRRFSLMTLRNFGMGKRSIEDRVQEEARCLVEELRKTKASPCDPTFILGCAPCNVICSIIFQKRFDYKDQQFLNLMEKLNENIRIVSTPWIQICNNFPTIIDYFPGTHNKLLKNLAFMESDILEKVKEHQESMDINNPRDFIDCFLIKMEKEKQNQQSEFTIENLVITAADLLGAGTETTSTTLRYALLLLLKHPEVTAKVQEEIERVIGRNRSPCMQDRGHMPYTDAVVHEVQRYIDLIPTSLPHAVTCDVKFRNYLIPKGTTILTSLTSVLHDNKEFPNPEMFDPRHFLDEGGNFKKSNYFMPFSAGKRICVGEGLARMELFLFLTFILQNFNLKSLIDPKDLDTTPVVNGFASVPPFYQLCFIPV
How it was run: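 Light output is proportional to CYP2C19 activity: proluciferin substrate is converted to luciferin, then detected by a luciferin detection reagent that also stops the 1 h, 37C NADPH-driven reaction. Ketoconazole serves as positive control.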

[11] = target: Cytochrome P450 2C9 (Homo sapiens) (UniProt P11712); assay: Cytochrome P450 Family 2 Subfamily C Member 9 (CYP2C9) small molecule antagonists: luciferase reporter qHTS assay (AID 1671198); also: nearly all actives have a fitted effect of over 50% in size; also: potency is read from the fitted curve at half-maximal effect
Cytochrome P450 2C9 (Homo sapiens), sequence (P11712 whole entry, looked up): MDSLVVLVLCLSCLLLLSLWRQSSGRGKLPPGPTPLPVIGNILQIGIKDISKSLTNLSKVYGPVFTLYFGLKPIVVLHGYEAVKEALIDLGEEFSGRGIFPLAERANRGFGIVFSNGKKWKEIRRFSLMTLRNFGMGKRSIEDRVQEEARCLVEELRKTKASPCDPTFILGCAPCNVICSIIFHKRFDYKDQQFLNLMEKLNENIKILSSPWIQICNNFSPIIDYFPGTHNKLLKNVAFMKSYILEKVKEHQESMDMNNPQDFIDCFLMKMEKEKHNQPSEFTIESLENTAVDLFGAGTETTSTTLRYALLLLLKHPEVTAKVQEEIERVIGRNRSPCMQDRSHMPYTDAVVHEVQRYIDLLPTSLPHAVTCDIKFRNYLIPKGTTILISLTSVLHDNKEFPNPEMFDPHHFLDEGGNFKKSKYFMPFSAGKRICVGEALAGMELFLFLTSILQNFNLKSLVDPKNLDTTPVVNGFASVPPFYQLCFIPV
How it was run: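 P450-Glo proluciferin substrate with CYP2C9 enzyme; 10 min RT preincubation, then NADPH regeneration 1 h at 37C; luciferin detection reagent 20 min RT, luminescence in relative luminescence units.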

[12] = target: Voltage-gated inwardly rectifying potassium channel KCNH2 (Homo sapiens) (UniProt Q12809); assay: Human Ether-a-go-go-Related Gene (hERG) channel small molecule antagonists: fluorescence cell-based qHTS assay (AID 1671200); also: series mostly up to about 77 µM; nearly all actives have a fitted effect of over 50% in size
Voltage-gated inwardly rectifying potassium channel KCNH2 (Homo sapiens), sequence (Q12809 whole entry, looked up): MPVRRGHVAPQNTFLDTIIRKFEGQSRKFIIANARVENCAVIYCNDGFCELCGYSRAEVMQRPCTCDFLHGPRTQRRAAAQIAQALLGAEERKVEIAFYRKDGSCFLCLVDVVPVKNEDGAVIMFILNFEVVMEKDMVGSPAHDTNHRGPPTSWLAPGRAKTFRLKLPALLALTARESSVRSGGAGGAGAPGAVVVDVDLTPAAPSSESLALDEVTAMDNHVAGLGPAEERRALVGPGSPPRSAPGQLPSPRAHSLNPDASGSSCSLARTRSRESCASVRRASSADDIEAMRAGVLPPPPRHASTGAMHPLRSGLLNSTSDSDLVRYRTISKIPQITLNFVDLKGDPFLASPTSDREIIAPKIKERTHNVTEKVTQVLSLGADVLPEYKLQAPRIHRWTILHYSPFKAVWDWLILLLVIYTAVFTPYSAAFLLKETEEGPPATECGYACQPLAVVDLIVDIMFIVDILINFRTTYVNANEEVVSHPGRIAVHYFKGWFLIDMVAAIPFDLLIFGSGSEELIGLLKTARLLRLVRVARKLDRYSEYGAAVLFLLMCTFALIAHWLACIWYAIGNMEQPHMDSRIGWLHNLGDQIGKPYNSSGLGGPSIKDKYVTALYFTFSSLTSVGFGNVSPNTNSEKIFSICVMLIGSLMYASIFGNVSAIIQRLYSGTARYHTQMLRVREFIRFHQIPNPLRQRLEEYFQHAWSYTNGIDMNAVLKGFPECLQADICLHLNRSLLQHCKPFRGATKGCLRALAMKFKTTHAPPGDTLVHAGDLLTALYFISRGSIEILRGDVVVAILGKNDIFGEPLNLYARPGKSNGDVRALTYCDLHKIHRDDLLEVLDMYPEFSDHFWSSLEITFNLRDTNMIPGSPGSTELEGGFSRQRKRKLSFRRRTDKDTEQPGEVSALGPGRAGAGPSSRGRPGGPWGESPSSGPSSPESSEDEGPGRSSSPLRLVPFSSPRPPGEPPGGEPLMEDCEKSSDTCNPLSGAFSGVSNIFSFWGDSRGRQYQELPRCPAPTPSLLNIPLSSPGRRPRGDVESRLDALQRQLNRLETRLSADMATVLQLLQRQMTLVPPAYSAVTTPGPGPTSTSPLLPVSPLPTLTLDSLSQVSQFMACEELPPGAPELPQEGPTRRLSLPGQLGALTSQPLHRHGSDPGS
How it was run: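 Thallium flux as potassium surrogate: FluxOR II dye loaded 1 h at room temperature into hERG-expressing U2OS cells, then stimulus buffer added after 10 min. Kinetic 480 nm excitation/540 nm emission read, 2 min.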

[13] = target: Cytochrome P450 3A4 (Homo sapiens) (UniProt P08684); assay: Cytochrome P450 Family 3 Subfamily A Member 4 (CYP3A4) small molecule antagonists: luciferase reporter qHTS assay (AID 1671201); also: nearly all actives have a fitted effect of over 50% in size; also: potency is read from the fitted curve at half-maximal effect
Cytochrome P450 3A4 (Homo sapiens), sequence (P08684 whole entry, looked up): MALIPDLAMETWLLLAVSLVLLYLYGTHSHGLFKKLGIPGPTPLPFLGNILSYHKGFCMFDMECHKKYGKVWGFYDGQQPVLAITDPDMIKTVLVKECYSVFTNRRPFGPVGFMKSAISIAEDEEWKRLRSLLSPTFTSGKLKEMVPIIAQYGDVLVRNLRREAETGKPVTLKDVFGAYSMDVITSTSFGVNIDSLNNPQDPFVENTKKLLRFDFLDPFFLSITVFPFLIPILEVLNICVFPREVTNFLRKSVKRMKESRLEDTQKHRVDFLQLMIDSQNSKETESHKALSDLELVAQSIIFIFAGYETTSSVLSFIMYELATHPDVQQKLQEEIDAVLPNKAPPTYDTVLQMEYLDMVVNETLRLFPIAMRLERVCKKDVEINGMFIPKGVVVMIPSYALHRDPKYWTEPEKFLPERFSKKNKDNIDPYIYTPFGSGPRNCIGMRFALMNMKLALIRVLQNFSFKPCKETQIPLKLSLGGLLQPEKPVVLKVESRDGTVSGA
How it was run: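 Recombinant human CYP3A4 converts a proluciferin substrate to luciferin over 1 h at room temperature after NADPH regeneration solution is added (compound preincubated 10 min); detection reagent stops reaction, luminescence read 20 min later as relative units.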

[14] = Caspase-3/7 induction in CHO-K1 cells by small molecules, qHTS cell viability counter screen (AID 1346979); also: nearly all actives have a fitted effect of over 35% in size
How it was run: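 Cytotoxicity counter screen: CellTiter-Fluor added to compound-treated wild-type CHO-K1 cells at 16 h (37C, 5% CO2), fluorescence measured 1 h later; same wells as caspase-3/7 measurement.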

[15] = target: Acetylcholinesterase (Homo sapiens) (UniProt P22303); assay: Acetylcholinesterase (AChE) small molecule antagonists: fluorescence cell-based qHTS assay (AID 1347398; calls by dose curve; also: nearly all actives have a fitted effect of over 50% in size; also: potency is read from the fitted curve at half-maximal effect); settings: Potency: AChE activity
How it was run: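 Endogenous acetylcholinesterase of SH-SY5Y neuroblastoma cells is measured in situ. After overnight attachment and 30 min compound exposure, cells receive acetylthiocholine and Thiolite Green; fluorescence is read after 40 min at room temperature.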

[16] = target: Cytochrome P450 1A2 (Homo sapiens) (UniProt P05177); assay: Cytochrome P450 Family 1 Subfamily A Member 2 (CYP1A2) small molecule antagonists: luciferase reporter qHTS assay (AID 1671199)
Cytochrome P450 1A2 (Homo sapiens), sequence (P05177 whole entry, looked up): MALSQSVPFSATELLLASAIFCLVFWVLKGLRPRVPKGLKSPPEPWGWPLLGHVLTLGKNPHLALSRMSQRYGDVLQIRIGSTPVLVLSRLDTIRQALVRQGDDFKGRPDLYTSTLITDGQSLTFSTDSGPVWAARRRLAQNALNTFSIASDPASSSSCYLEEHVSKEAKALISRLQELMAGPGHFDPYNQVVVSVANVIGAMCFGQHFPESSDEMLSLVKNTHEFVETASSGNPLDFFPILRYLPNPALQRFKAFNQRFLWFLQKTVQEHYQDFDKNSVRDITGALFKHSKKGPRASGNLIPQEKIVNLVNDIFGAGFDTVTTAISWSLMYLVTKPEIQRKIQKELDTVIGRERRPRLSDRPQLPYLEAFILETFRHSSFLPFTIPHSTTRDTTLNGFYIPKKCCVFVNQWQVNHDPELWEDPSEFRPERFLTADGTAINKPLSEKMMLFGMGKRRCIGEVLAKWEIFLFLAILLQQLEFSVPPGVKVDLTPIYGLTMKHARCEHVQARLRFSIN
How it was run: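 Enzymatic CYP1A2 assay, human, luminescent: 10 min compound–enzyme–substrate preincubation, 1 h NADPH-dependent turnover, 20 min detection step, room temperature throughout. Reduced light indicates lower CYP1A2 activity.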

Measured: Potency

Fc1cc(Br)ccc1CBr
inactive: [1] | [2] | [3] | [4] | [5] | [6] | [7] | [8] | [9] | [10] | [11] | [12] | [13]

COc1cc(C[C@@H](C)N)c(OC)cc1C
active: [9] 47.9 µM
inactive: [2] | [14] | [3] | [4] | [5] | [6] | [7] | [15] | [8] | [10] | [11] | [12] | [13]

O=C(O)C(Br)CBr (stereo unspecified)
inactive: [1] | [2] | [3] | [4] | [6] | [7] | [15] | [8] | [10] | [12] | [13]
active: [5] 62.2 µM | [9] 36.2 µM | [16] 64.4 µM

Nc1cc2c3c(c1)C(c1ccccc1)=N[C@@H](NC(=O)c1cccnc1)C(=O)N3CC2
inactive: [1] | [2] | [3] | [4] | [6] | [7] | [15] | [8] | [9] | [12]
active: [5] 61.1 µM | [11] 7.1 µM | [13] 11.2 µM

CCOP(=S)(OCC)SCSP(=S)(OCC)OCC
inactive: [2] | [4] | [12]
active: [5] 5.45 µM | [6] 39.9 µM | [7] 63.3 µM | [15] 35.6 µM | [8] 17.8 µM | [9] 35.6 µM | [10] 0.399 µM | [11] 0.796 µM | [16] 15.9 µM
